Test results: PubChem BioAssay (Tox21)
Where “and” joins values, the source holds several entries; their conditions need not be identical. Identical values can stand only once. Inconclusive results are not listed. Entries that show only a call come without a potency. Where a structure was tested more than once in an assay, its records may differ in their call. Calls of active or inactive are those of the source. The call rests on the fitted dose curve; in most records, active means well fitted activation curve with a large enough effect in the repeat runs; inconclusive means weak or mixed curves; inactive means flat fitted curve, though single readings scatter.

Experiment: A CellTox Green Cytotoxicity Assay to monitor cytotoxicity in HEK293 cells - 40 hour (AID 1224871); further: nearly all actives have a fitted effect of over 45% in size
Details: CellTox Green fluorescence; series mostly up to 76.8 µM
From the text: National Center for Advancing Translational Sciences [NCATS]
NIH Chemical Genomics Center [NCGC]
U.S. Environmental Protection Agency [EPA]
National Institutes of Environmental Health Sciences [NIEHS]
National Toxicology Program [NTP]
Cell-based models are critical for drug discovery. Determining the natural cytotoxic effects resulting from test compounds is an essential research activity. A CellTox Green Cytotoxicity Assay to monitor cytotoxicity in real time of continues cell culture during 40 hours of the compound treatment was used to screen Tox21 10K library compounds in Hek293 cells. CellTox Green Cytotoxicity Assay is a nonlytic, homogeneous, biofluorescent method to measure cytotoxicity in cell culture after experimental manipulation. The assay system uses a proprietary asymmetric cyanine dye that is excluded from viable cells but preferentially stains the dead cell's DNA. […] Viable cells produce no appreciable increases in fluorescence. Therefore, the fluorescence signal produced by the binding interaction with dead cell DNA is proportional to cytotoxicity.
The mixture of Hek293 cell suspension and reagents were dispensed at 600cells/6 ul/well in 1536-well tissue culture treated black solid bottom plates using a Multidrop dispenser. After the assay plates were incubated at a 37 C/5% CO2 incubator for 5 hours, 23 nL of compounds dissolved in DMSO, positive and negative controls was transferred to the assay plate by a pintool work station. The plates were incubated at 37 C for 40 hours. The fluorescence intensity were measured at 0h, 8h, 16h, 24h, 32h and 40h time points using ViewLux plate reader during compound treatment.
Potency means the concentration at half of the fitted maximal effect.

| SMILES | Potency |
| --- | --- |
| Cc1cccc(Nc2cc(Cl)nc(SCC(=O)O)n2)c1C | inactive |
| N[C@@H](Cc1c[nH]c2ccccc12)C(=O)O | inactive |
| COC(=O)C1CCC(C(=O)OC)CC1 (stereo not given) | inactive |
| CCN(CC)CCOC(=O)c1ccc(N)cc1 | inactive |
| CC(=O)Oc1ccccc1C(=O)O | inactive |
| COc1ccccc1NC(=O)CC(C)=O | inactive |
| COc1cc(O)c(C(=O)c2ccccc2)cc1S(=O)(=O)O | inactive |
| C1CNCCN1 | inactive |
| C#C[C@]1(O)CC[C@H]2[C@@H]3CCC4=CC(=O)CC[C@@H]4[C@H]3CC[C@@]21CC | 49.1 µM (active) and inactive |
| c1ccc2[nH]c(-c3cscn3)nc2c1 | inactive |
| COC1=CC(=O)C[C@@H](C)[C@]12Oc1c(Cl)c(OC)cc(OC)c1C2=O | inactive |
| CCCCOC(=O)CCCCCCCCC(=O)OCCCC | inactive |
| O=c1c(-c2ccc(O)cc2)coc2cc(O)cc(O)c12 | inactive |
| COc1cc(C=O)ccc1O | inactive |
| OC[C@@H](O)[C@@H](O)[C@H](O)[C@H](O)CO | inactive |
| COc1ccc(C(=O)c2ccccc2)c(O)c1 | inactive |
| CC(=O)CCC(C)C | inactive and 24.5 µM (active) |
| C=C(C)OC(C)=O | inactive |
| C=C(C)C(N)=O | inactive |
| CCCCOCCOCCSC#N | inactive |

| SMILES | Potency |
| --- | --- |
| CCN1CCCC1=O | inactive |
| Cc1ccc(O)c(-n2nc3ccccc3n2)c1 | inactive |
| O=C(O)Cc1cccc2ccccc12 | inactive |
| CCn1cc(C(=O)O)c(=O)c2ccc(C)nc21 | inactive |
| Cc1c(N(C)CS(=O)(=O)O)c(=O)n(-c2ccccc2)n1C | inactive |
| CC(C)(C)CC(C)(C)c1ccc(O)c(-n2nc3ccccc3n2)c1 | inactive |
| CC(C)Cc1ccc(C(C)C(=O)O)cc1 (stereo not given) | inactive |
| COCCOCCOC | inactive |
| CCCCNC(=O)NS(=O)(=O)c1ccc(N)cc1 | inactive |
| COc1ccccc1O | inactive |
| CC1=C(/C=C/C(C)=C/C=C/C(C)=C/C(=O)O)C(C)(C)CCC1 | inactive |
| NC(=O)OCC(COC(N)=O)c1ccccc1 | inactive |
| NCCNc1cccc2ccccc12 | inactive |
| O=c1cc[nH]c(=O)[nH]1 | inactive |
| COc1cc2c(c(OC)c1OC)-c1ccc(OC)c(=O)cc1[C@@H](NC(C)=O)CC2 | 34.3 µM (active) and inactive |
| CC(C)=CCC/C(C)=C/CO | inactive |
| CC(=O)c1ccc(S(=O)(=O)NC(=O)NC2CCCCC2)cc1 | inactive |
| CC(C)(C)NCC(O)c1ccc(O)c(CO)c1 (stereo not given) | inactive |
| COC(=O)c1ccc(C=O)cc1 | inactive |
| C/C=C/c1ccc(O)c(OC)c1 | inactive |
